Data on 86 compounds can be found in PubChem BioAssay AID485270 (The Scripps Research Institute Molecular Screening Center, 2010).

Among all 330,000 compounds or so, about 5,800 (1.8%) were called active. Rule as the data show it: active = inhibition mostly above about 38% (no sharp cut-off); inactive = mostly below about 40%. The sample as a whole holds a higher share of actives than the screen did.

Sequence of Orexin/Hypocretin receptor type 1 (Homo sapiens) (O43613 whole entry, looked up): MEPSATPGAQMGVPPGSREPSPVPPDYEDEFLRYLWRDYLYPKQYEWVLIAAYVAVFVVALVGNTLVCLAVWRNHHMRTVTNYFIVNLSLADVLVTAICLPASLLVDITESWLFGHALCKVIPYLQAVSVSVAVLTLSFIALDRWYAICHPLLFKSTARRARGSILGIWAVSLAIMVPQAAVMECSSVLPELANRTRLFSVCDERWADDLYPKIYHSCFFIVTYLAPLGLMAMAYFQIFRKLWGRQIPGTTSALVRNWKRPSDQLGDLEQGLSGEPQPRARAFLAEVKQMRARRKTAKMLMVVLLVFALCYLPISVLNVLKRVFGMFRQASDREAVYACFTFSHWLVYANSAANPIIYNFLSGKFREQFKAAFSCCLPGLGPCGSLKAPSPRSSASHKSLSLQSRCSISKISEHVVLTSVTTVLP

This test addresses Orexin/Hypocretin receptor type 1 (Homo sapiens) (UniProt O43613). As to the kind of experiment: blocks the human orexin 1 receptor (AID 485270).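 Also: 0% = agonist challenge alone and 100% = reference antagonist.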 Particulars: OX1R-expressing cells, FRET antagonist read-out; at 6.6 µM; hits give high values.
With `Cc1c(C#N)c2ncn(CC#N)c(=O)c2n1-c1ccccc1`, the inhibition (as a rule, the relative decrease from the control value, in per cent) is 16.1% (inactive).

With `CCOC(=O)C/C(C)=N\Nc1ccc([N+](=O)[O-])cc1[N+](=O)[O-]`, the inhibition was 55.3% (active).

Turning to `CCN(C(=O)CSc1ncnc2sccc12)c1c(N)n(Cc2ccccc2)c(=O)[nH]c1=O`, the inhibition is 42.3% (active).

As to `COc1ccc(OCC(=O)NNC(=O)C2CCC2)cc1`, the inhibition was -2.24% (inactive).

On to `COc1ccc(-c2nc3cc(C)ccn3c2NC2CCCCC2)cc1SC1CCCCC1`, for which the inhibition is 11.5% (inactive).

For `CC1CN(C(=O)c2ccc([N+](=O)[O-])s2)CC(C)O1` (stereo unspecified), the inhibition is 49.6% (active).

In the case of `COc1ccc2c(CC(=O)NNC(=O)c3ccccc3F)coc2c1`, the inhibition was 7.98% (inactive).

Regarding `CCOCCCNc1nc(-c2ccccc2)nc2ccccc12`, the inhibition was 13.2% (inactive).

Regarding `O=C(CNC(=O)c1ccccc1F)OCC(=O)c1c[nH]c2ccccc12`, the inhibition was 3.49% (inactive).

`O=C(COC(=O)c1cccnc1Cl)NC(=O)NC1CCCCC1`: the inhibition was 0.57% (inactive).

As for `NS(=O)(=O)c1cccc(NC(=O)COC(=O)c2cc([N+](=O)[O-])ccc2N2CCCC2)c1`, the inhibition is 14.8% (inactive).

Regarding `CC1CCCCN1CCCNC(=O)Cn1ncc2c([nH]c3ccccc32)c1=O` (stereo unspecified), the inhibition was 4.31% (inactive).

Regarding `O=[N+]([O-])c1ccc(NCCCN2CCOCC2)c(Cl)c1`, the inhibition is 10.8% (inactive).

For the compound `O=C(O)C1CCN(c2ccc([N+](=O)[O-])cc2[N+](=O)[O-])CC1`, the inhibition was 40.7% (active).

For the compound `Clc1ccccc1SCc1nc2ccccc2[nH]1`, the inhibition was 24.1% (inactive).

Regarding `O=C1c2ccccc2C(=O)c2c1cccc2N1CCN(CCO)CC1`, the inhibition is 56.4% (active).

With `C[C@]12c3[nH]c4ccc(Cl)cc4c3CCN1C(=O)[C@@H](CC(=O)NCCCn1ccnc1)C[C@@H]2C(=O)N1CCOCC1`, the inhibition is 14.5% (inactive).

As for `CN1OC(COC(=O)c2ccc(Cl)cc2)CC1c1ccccc1` (stereo unspecified), the inhibition was -0.66% (inactive).

Take `CC(C)(C)n1ncc2c(=O)n(Cc3c(Cl)cccc3Br)cnc21`: the inhibition is 11.1% (inactive).

With `Cc1cccn2c(=O)c3cc(C(=O)NCC4CCCO4)c(=N)n(Cc4ccc(F)cc4)c3nc12` (stereo unspecified), the inhibition was 41.5% (inactive).

Consider `CC(C)OC(=O)c1cc(NC(=O)C2C3CCC(O3)C2C(=O)O)cc(C(=O)OC(C)C)c1` (stereo unspecified), for which the inhibition was 8.17% (inactive).

With `O=C(NNS(=O)(=O)c1ccc([N+](=O)[O-])cc1)C1CCCCC1`, the inhibition was 34.2% (inactive).

In the case of `COc1cccc(N=c2oc3c(C)ncc(CO)c3cc2C(N)=O)c1`, the inhibition is 84.6% (active).

On to `CCOC(=O)c1ccc(NNC(C)=O)c([N+](=O)[O-])c1`, for which the inhibition was 26.7% (inactive).

Turning to `CCCCN(CC)C(=S)Nc1ccc2nc3n(c(=O)c2c1)CCCCC3`, the inhibition was 5.73% (inactive).

With `CC1Sc2ccc(C(=O)NCc3ccccc3Cl)cc2NC1=O` (stereo unspecified), the inhibition was 1.56% (inactive).

As to `O=C(N/N=C/c1ccc2c(c1)OCO2)C(=O)N1CCCC1`, the inhibition was 15% (inactive).

On to `Cc1cc(NC(=O)c2cccc(N3C(=O)CCC3=O)c2)no1`, for which the inhibition was 11.9% (inactive).

Consider `O=C(Nc1cccc2cccnc12)c1cccc(N2C(=O)CCC2=O)c1`, for which the inhibition is 92.7% (active).

With `O=C(NCCc1ccc(F)cc1)c1ccc2nccnc2c1`, the inhibition was 9.11% (inactive).

Turning to `C/C(N)=C(/C#N)C(=O)COC(=O)c1cc(-c2ccc(C)cc2)nc2ccccc12`, the inhibition was 86.7% (active).

Turning to `O=C(Nc1cccc(S(=O)(=O)N2CCOCC2)c1)C12CC3CC(CC(C3)C1)C2`, the inhibition was 4.36% (inactive).

In the case of `COc1ccc(CCNC(=O)Cn2c(=O)n(CC3CCCO3)c(=O)c3ccccc32)cc1OC` (stereo unspecified), the inhibition is 7.5% (inactive).

Regarding `CCOc1ccc(N2CC(C(=O)NCc3ccccn3)CC2=O)cc1` (stereo unspecified), the inhibition is 13.1% (inactive).

As to `C=CCSc1nsc(NC(=O)Nc2cccc(C(C)=O)c2)n1`, the inhibition was 58.4% (active).

Turning to `Cc1ccc(S(=O)(=O)N(C)C)cc1NC(=O)C(C)OC(=O)c1ccc2ccccc2n1` (stereo unspecified), the inhibition was 7.22% (inactive).

With `CN(C(=O)CSc1nnc(-c2c[nH]c3ccccc23)o1)C1CCS(=O)(=O)C1` (stereo unspecified), the inhibition is 16.6% (inactive).

For `COc1ccc(C(=O)OCc2cc(=O)n3ccsc3n2)cc1F`, the inhibition was 3.7% (inactive).

Turning to `COc1ccc(CC(=O)N[C@@H](CCSC)c2nc3ccccc3[nH]2)cc1`, the inhibition was 33.1% (inactive).

`CC(C)(C)NC(=O)CN(C(=O)c1ccc(Cl)nc1)c1cccc2ccccc12`: the inhibition was 9.37% (inactive).

Consider `CCOC(=O)C1=CN(Cc2ccc(Br)cc2)S(=O)(=O)N(C)C1C` (stereo unspecified), for which the inhibition was 6.18% (inactive).

As to `CC(=O)N1c2ccc(S(=O)(=O)N3CCCC(C(=O)Nc4cccc(Cl)c4)C3)cc2CC1C` (stereo unspecified), the inhibition was 2.16% (inactive).

As for `O=C1CN(C(=O)COC(=O)/C=C/c2ccc(F)cc2)c2ccccc2N1`, the inhibition is 6.47% (inactive).

Regarding `O=[N+]([O-])c1ccc(N/N=C2/CCCCC2c2ccccn2)c([N+](=O)[O-])c1` (stereo unspecified), the inhibition is 49.2% (active).

In the case of `Nc1ccc2nc3c(=O)[nH]c(=S)[nH]c3nc2c1`, the inhibition is 93.8% (active).

With `COc1cccc(NC(=O)CSc2nnc(C3CCCCC3)n2N)c1`, the inhibition is 6.23% (inactive).

`CN(CCC1CCOCC1)Cc1cn[nH]c1-c1ccc(-c2ccccc2)cc1`: the inhibition is 7.23% (inactive).

Take `CC(OC(=O)c1ccc(Cl)cc1O)C(=O)NCCC1=CCCCC1` (stereo unspecified): the inhibition was 5.93% (inactive).

With `CN(CC(=O)Nc1ccc(OC(F)F)cc1)S(=O)(=O)/C=C/c1ccccc1`, the inhibition is 6.62% (inactive).

On to `CCCS(=O)(=O)N1CCC(CCOc2ccccc2)(C(=O)OCC)CC1`, for which the inhibition is 17.7% (inactive).

As for `Cc1cc(C(=O)Nc2nnc(C3CC3)s2)c(C)s1`, the inhibition is 7.15% (inactive).

In the case of `Cc1cc(-c2ccc(C)c(S(=O)(=O)NC(C)Cc3ccco3)c2)on1` (stereo unspecified), the inhibition is 46% (active).

For the compound `CCOc1ccc(Br)cc1S(=O)(=O)Nc1ccc(S(=O)(=O)Nc2cc(C)on2)cc1`, the inhibition is -0.05% (inactive).

Turning to `CC[C@@]1(C(=O)OC)N[C@H](CN(C)C(C)=O)[C@@H]2C(=O)N(C)C(=O)[C@@H]21`, the inhibition is 1.97% (inactive).

With `Cc1c(/C=N\NC(=O)c2cc3ccccc3o2)c2ccccc2n1C`, the inhibition was 89.7% (active).

On to `CC(=O)Nc1ccc(NC(=O)CSCc2cnn(-c3ccccc3)c2-n2cccc2)cc1`, for which the inhibition was 39.8% (active).

For `COc1cccc(CNC(C)C(=O)Nc2ccc(S(=O)(=O)N3CCCC3)cc2)c1` (stereo unspecified), the inhibition is 2.03% (inactive).

`COc1cc(NC(=O)c2[nH]cnc2C(N)=O)cc(C(=O)Nc2cccc(C(F)(F)F)c2)c1`: the inhibition is 33.6% (inactive).

With `COc1ccccc1/C=N/Nc1nc(C)c(C(C)=O)s1`, the inhibition was 13.4% (inactive).

As to `CC(=O)Nc1ccc(/C=N/NC(=O)c2cccs2)cc1`, the inhibition was 18.1% (inactive).

For the compound `O=C(NCc1ccccc1)c1onc(CSc2ccncc2)c1C(=O)NCc1ccccc1`, the inhibition is 16.4% (inactive).

As for `CC(O)CNCCOc1cccc(Oc2ccccc2)c1` (stereo unspecified), the inhibition is 3.22% (inactive).

Take `CCc1ccc(CN(C)C(=O)CCc2nnc(-c3ccc(-c4ccccc4)cc3)o2)nc1`: the inhibition is 3.52% (inactive).

As to `O=C(Cn1cnc2cc([N+](=O)[O-])ccc2c1=O)NC(=O)NCc1ccccc1`, the inhibition is 23.1% (inactive).

As to `O=[N+]([O-])c1cc(C(F)(F)F)ccc1NN=C1CCCC1`, the inhibition is 9.21% (inactive).

Regarding `Cc1[nH]n(C)c(=O)c1N=Nc1ccc(S(C)(=O)=O)cc1`, the inhibition was 75.9% (active).

Take `COc1ccc(NS(=O)(=O)c2ccc(C(=O)Nc3c(C)n(C)n(-c4ccccc4)c3=O)cc2)cc1`: the inhibition is 8.89% (inactive).

On to `Fc1ccccc1-c1cc2cc3c(cc2cn1)OCO3`, for which the inhibition was 66% (active).

Regarding `Cc1ccc2c(c1)nnc1nnc(SCC(=O)O)n12`, the inhibition was 89.5% (active).

Take `O=C(c1ccco1)N1CCN(C(=O)C2c3ccccc3Oc3ccccc32)CC1`: the inhibition was -0.85% (inactive).

`O=C(NC(Cc1c[nH]c2ccccc12)C(=O)N/N=C/c1ccc(Br)cc1)c1cccs1` (stereo unspecified): the inhibition was 68.7% (active).

For the compound `O=C(Nc1ccccc1F)c1ccc2c(c1)OCO2`, the inhibition was 0.6% (inactive).

As for `O=C1C(=O)N(CCN2CCOCC2)C(c2cccc(Cl)c2)/C1=C(/O)c1ccc2c(c1)OCO2` (stereo unspecified), the inhibition was 13.6% (inactive).

Consider `O=C1NC(Cc2ccc(O)cc2)c2nc3ccc(Cl)cc3c(=O)n2-c2ccccc21` (stereo unspecified), for which the inhibition was 6.78% (inactive).

Regarding `O=c1ccc2c(-c3ccccc3S(=O)(=O)O)c3ccc(O)c(O)c3oc-2c1O`, the inhibition was 55.9% (active).

Regarding `O=C(CSc1nccn1-c1cccc(F)c1)NC1CCCC1`, the inhibition is 1.88% (inactive).

For `Cc1cc(NC(=O)COc2ccccc2C#N)no1`, the inhibition was 4.54% (inactive).

With `Cc1ccc(C(=O)O/N=C(\N)c2ccccn2)cc1Cl`, the inhibition is 14.1% (inactive).

Turning to `O=C1N[C@H](Cc2c[nH]c3ccccc23)COC(=O)[C@H](Cc2ccc(F)cc2)C/C=C\C[C@H]1CC(=O)N(CCO)Cc1ccccc1`, the inhibition was -2.83% (inactive).

In the case of `O=C(CN1C(=O)c2ccc([N+](=O)[O-])cc2C1=O)Nc1nnc(C2CC2)s1`, the inhibition is 21.3% (inactive).

Regarding `CN(c1ccccc1)S(=O)(=O)c1cccc(NC(=O)Cc2c(F)cccc2Cl)c1`, the inhibition is 26.3% (inactive).

For the compound `COCC(C)n1c(SCc2ccc(C(=O)OC)o2)nc2ccccc2c1=O` (stereo unspecified), the inhibition was 29.3% (inactive).

Turning to `O=C(Nc1cccc(Br)c1)c1ccc2snnc2c1`, the inhibition was 28.6% (inactive).

For `O=C1OC[C@@H]2CCCN2C(=O)[C@H](CC(=O)N(CCO)Cc2ccccc2)C/C=C\CC[C@@H]1Cc1ccc(F)cc1`, the inhibition is 4.88% (inactive).

Turning to `O=C(CCc1ccc(S(=O)(=O)N2CCOCC2)cc1)OCC(=O)c1ccc(Br)cc1`, the inhibition was 4.77% (inactive).

`Cc1ccccc1SCC(=O)OCC(=O)N1CC(=O)Nc2ccccc21`: the inhibition is 0.4% (inactive).
